Laboratory results taken from PubChem BioAssay AID1159580 (chemical genetic matrix, 2015).
Values joined by “and” are separate entries in the source; they are usually repeats but may differ in a detail not shown here. Equal entries are not always repeated. Out of some 5,500 compounds screened, about 2,000 (36%) were called active. Inconclusive results (about 18%) are left out. Cut-off read from the data, not from the text of the source: active = normalized growth mostly below about 0.91 (no sharp cut-off); inconclusive = no clear call, values can overlap the other calls; inactive = mostly above about 0.92. The list shows a part of the results.

Test: chemical genetic growth profiling, strain panel (AID 1159580);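 note: tested at 20 µM; growth read once vehicle control cultures reached saturation at 30 °C; 1 = growth at the plate median or of vehicle wells; lower values mean less growth of the strain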
Conditions: S. cerevisiae deletion strains, growth OD

Measured: normalized growth

C#CCN(C)Cc1ccccc1
inactive: locus YAL013W, strain DEP1, stronger effect = lower value 0.994 | locus YAL021C, strain ccr4, stronger effect = lower value 1.03 | locus YAL026C, strain drs2, stronger effect = lower value 1.02 | locus YAL030W, strain snc1, stronger effect = lower value 0.999 | locus YAL040C, strain CLN3, stronger effect = lower value 0.998 | locus YBL061C, strain skt5, stronger effect = lower value 0.984 | locus YBR009C, strain hhf1, stronger effect = lower value 0.982 | locus YBR021W, strain FUR4, stronger effect = lower value 1.02 | locus YBR023C, strain chs3, stronger effect = lower value 0.997 | locus YBR171W, strain sec66, stronger effect = lower value 1.04 | locus YBR229C, strain ROT2, stronger effect = lower value 1 | locus YBR231C, strain swc5, stronger effect = lower value 1.01 | locus YBR279W, strain paf1, stronger effect = lower value 0.977 | locus YCL011C, strain gbp2, stronger effect = lower value 1 | locus YCL016C, strain dcc1, stronger effect = lower value 0.962 | locus YCL029C, strain bik1, stronger effect = lower value 1.02 | locus YCL061C, strain MRC1 (second series), stronger effect = lower value 1 | locus YCL069W, strain vba3, stronger effect = lower value 1.02 | locus YCR088W, strain abp1, stronger effect = lower value 1.04 | locus YDL005C, strain med2, stronger effect = lower value 1.02 | locus YDL035C, strain GPR1, stronger effect = lower value 0.997 | locus YDL040C, strain nat1, stronger effect = lower value 1.02 | locus YDL074C, strain BRE1, stronger effect = lower value 0.991 | locus YDL101C, strain DUN1, stronger effect = lower value 1.01 | locus YDL134C, strain PPH21, stronger effect = lower value 1 | locus YDL185W, strain tfp1, stronger effect = lower value 1.01 | locus YDL192W, strain arf1, stronger effect = lower value 1.02 | locus YDR001C, strain nth1, stronger effect = lower value 1.01 | locus YDR069C, strain doa4, stronger effect = lower value 0.955 | locus YDR101C, strain arx1, stronger effect = lower value 1.02 | locus YDR137W, strain rgp1, stronger effect = lower value 0.98 | locus YDR159W, strain sac3, stronger effect = lower value 0.933 | locus YDR162C, strain NBP2, stronger effect = lower value 1 | locus YDR195W, strain ref2 0.988 | locus YDR297W, strain sur2, stronger effect = lower value 0.998 | locus YDR318W, strain mcm21, stronger effect = lower value 1.03 | locus YDR334W, strain swr1, stronger effect = lower value 1.02 | locus YDR335W, strain msn5, stronger effect = lower value 0.996 | locus YDR363W, strain ESC2, stronger effect = lower value 0.949 | locus YDR388W, stronger effect = lower value 1.02 | locus YDR392W, strain spt3, stronger effect = lower value 0.958 | locus YDR502C, strain sam2, stronger effect = lower value 1.01 | locus YEL003W, strain gim4, stronger effect = lower value 1.04 | locus YEL037C, strain rad23, stronger effect = lower value 1.03 | locus YEL061C, strain CIN8 (second series), stronger effect = lower value 1.02 | locus YEL061C, strain CIN8, stronger effect = lower value 0.99 | locus YER002W, strain NOP16, stronger effect = lower value 1.02 | locus YER015W, strain faa2, stronger effect = lower value 1 | locus YER016W, strain bim1, stronger effect = lower value 0.979 | locus YER110C, stronger effect = lower value 1.01 | locus YER111C, strain swi4, stronger effect = lower value 1.01 | locus YER155C, strain BEM2 (second series), stronger effect = lower value 1.01 | locus YER155C, strain BEM2, stronger effect = lower value 1 | locus YER167W, strain BCK2, stronger effect = lower value 1 | locus YFR010W, strain ubp6, stronger effect = lower value 1.04 | locus YGL078C, strain dbp3, stronger effect = lower value 1.01 | locus YGL086W, strain mad1, stronger effect = lower value 0.998 | locus YGL167C, strain pmr1, stronger effect = lower value 0.987 | locus YGL173C, strain kem1, stronger effect = lower value 1.05 | locus YGL227W, strain vid30, stronger effect = lower value 1.01 | locus YGL240W, strain doc1, stronger effect = lower value 0.977 | locus YGL248W, strain PDE1, stronger effect = lower value 1 | locus YGL253W, strain hxk2, stronger effect = lower value 1.02 | locus YGR078C, strain PAC10, stronger effect = lower value 0.995 | locus YGR135W, strain pre9, stronger effect = lower value 1.02 | locus YGR252W, strain gcn5, stronger effect = lower value 0.965 | locus YHR013C, strain ard1, stronger effect = lower value 1 | locus YHR027C, strain rpn1, stronger effect = lower value 1.02 | locus YHR030C, strain SLT2, stronger effect = lower value 0.992 and 0.966 | locus YHR079C, strain IRE1 (second series), stronger effect = lower value 1.03 | locus YHR079C, strain IRE1, stronger effect = lower value 0.927 | locus YHR094C, strain hxt1, stronger effect = lower value 1.02 | locus YHR129C, strain ARP1, stronger effect = lower value 0.996 | locus YHR142W, strain chs7, stronger effect = lower value 1.06 | locus YHR200W, strain rpn10, stronger effect = lower value 1.01 | locus YIL066C, strain RNR3, stronger effect = lower value 0.992 | locus YIL073C, strain SPO22, stronger effect = lower value 1.06 | locus YIL125W, strain kgd1, stronger effect = lower value 1.01 | locus YIR030C, strain dcg1, stronger effect = lower value 1.01 | locus YJL092W, strain hpr5, stronger effect = lower value 1.02 | locus YJL095W, strain BCK1 (second series), stronger effect = lower value 1.01 | locus YJL095W, strain BCK1, stronger effect = lower value 0.99 and 0.98 | locus YJL115W, strain asf1, stronger effect = lower value 1.01 | locus YJL129C, strain trk1, stronger effect = lower value 1.03 | locus YJL134W, strain LCB3, stronger effect = lower value 1 | locus YJL154C, strain vps35, stronger effect = lower value 1.01 | locus YJL164C, strain tpk1, stronger effect = lower value 1.01 | locus YJL166W, strain qcr8, stronger effect = lower value 1.03 | locus YJL168C, strain set2, stronger effect = lower value 1.01 | locus YJL187C, strain SWE1 (second series), stronger effect = lower value 1 | locus YJL187C, strain SWE1, stronger effect = lower value 1.01 | locus YJR043C, strain POL32, stronger effect = lower value 0.997 | locus YJR066W, strain TOR1, stronger effect = lower value 0.936
